# Reference: the supplement of paper PMC12819154, “High-throughput peptide-centric local stability assay extends protein–ligand identification to membrane proteins, tissues and bacteria” (Nature Structural & Molecular Biology, 2025)
# Compound: Nc1ncnc2c1ncn2[C@@H]1O[C@H](COP(=O)(O)OP(=O)(O)OP(=O)(O)O)[C@@H](O)[C@H]1O [adenosine 5'-triphosphate]
# Assay: log2 fold change of tryptic peptide abundance, ligand vs vehicle (limited proteolysis) (log2 ratio); higher = more trypsin-susceptible (destabilized)
# Settings: ligand concentration: 5 mM; sample: E. coli desalted lysate; replicate design: treated before aliquoting
# Experimental: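 HT-PELSA: desalted E. coli K-12 BW25113 lysate (with 12 mM MgCl2) incubated with 5 mM ATP (pH 7) or water for 30 min at 25 C, then a 4 min trypsin pulse at 22 C. Peptides were quantified by DIA-MS (4 replicates). Value is the peptide log2 fold change (treated/control); negative = stabilized. Scale: negative = ligand-stabilized region.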
# 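Also: lysate desalted by size exclusion to strip endogenous ATP, peptide intensities built from DIA-NN precursor signals, and peptides missing any value discarded before comparison.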
# Chain of UniProt P27278 (P27278 whole entry): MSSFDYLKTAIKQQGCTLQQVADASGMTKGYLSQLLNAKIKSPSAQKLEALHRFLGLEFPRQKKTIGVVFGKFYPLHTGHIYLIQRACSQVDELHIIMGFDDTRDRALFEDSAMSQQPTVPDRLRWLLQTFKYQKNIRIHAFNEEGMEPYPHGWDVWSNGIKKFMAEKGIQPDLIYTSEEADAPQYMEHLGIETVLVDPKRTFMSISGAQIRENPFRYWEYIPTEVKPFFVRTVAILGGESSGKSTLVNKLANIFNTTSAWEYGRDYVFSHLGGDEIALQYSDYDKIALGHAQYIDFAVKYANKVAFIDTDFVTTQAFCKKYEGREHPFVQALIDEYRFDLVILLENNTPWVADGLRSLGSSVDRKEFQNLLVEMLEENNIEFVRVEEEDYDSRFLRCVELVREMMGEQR
# Chain of UniProt P76938 (P76938 whole entry): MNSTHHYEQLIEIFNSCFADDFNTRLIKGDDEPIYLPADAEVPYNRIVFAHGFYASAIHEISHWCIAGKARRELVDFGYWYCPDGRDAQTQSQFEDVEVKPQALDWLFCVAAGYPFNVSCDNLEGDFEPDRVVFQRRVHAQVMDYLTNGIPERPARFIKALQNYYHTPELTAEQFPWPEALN
# Chain of UniProt P11664 (P11664 whole entry): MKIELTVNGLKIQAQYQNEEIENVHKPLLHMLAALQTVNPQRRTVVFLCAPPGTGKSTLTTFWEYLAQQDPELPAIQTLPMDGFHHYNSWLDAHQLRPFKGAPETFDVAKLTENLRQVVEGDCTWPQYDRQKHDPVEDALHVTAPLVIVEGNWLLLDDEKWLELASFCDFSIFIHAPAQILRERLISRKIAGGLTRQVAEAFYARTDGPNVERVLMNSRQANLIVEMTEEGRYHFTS
# Chain of UniProt P32134 (P32134 whole entry): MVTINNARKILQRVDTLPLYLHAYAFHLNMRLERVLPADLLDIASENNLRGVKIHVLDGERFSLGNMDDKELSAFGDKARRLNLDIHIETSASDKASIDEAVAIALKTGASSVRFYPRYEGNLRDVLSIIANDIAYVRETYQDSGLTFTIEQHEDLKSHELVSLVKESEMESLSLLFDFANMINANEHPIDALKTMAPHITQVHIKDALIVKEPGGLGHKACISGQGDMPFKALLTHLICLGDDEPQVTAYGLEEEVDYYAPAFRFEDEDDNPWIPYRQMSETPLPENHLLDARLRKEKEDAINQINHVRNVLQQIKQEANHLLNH
# Chain of UniProt P0ADP0 (P0ADP0 whole entry): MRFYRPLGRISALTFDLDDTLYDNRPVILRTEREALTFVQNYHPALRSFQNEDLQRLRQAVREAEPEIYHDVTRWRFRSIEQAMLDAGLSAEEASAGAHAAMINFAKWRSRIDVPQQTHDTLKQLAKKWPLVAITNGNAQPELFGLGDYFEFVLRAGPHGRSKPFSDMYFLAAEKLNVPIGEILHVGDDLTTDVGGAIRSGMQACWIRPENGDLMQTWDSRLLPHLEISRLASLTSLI
# Chain of UniProt P03024 (P03024 whole entry): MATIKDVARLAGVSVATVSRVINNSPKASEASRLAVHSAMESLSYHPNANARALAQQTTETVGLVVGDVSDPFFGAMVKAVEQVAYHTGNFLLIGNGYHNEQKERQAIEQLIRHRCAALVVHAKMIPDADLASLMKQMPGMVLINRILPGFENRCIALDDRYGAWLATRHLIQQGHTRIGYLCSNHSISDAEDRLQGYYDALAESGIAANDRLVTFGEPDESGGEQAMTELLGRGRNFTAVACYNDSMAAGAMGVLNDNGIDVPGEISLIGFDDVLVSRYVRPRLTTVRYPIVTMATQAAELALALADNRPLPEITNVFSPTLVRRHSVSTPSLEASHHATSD
# Chain of UniProt P09546 (P09546 whole entry): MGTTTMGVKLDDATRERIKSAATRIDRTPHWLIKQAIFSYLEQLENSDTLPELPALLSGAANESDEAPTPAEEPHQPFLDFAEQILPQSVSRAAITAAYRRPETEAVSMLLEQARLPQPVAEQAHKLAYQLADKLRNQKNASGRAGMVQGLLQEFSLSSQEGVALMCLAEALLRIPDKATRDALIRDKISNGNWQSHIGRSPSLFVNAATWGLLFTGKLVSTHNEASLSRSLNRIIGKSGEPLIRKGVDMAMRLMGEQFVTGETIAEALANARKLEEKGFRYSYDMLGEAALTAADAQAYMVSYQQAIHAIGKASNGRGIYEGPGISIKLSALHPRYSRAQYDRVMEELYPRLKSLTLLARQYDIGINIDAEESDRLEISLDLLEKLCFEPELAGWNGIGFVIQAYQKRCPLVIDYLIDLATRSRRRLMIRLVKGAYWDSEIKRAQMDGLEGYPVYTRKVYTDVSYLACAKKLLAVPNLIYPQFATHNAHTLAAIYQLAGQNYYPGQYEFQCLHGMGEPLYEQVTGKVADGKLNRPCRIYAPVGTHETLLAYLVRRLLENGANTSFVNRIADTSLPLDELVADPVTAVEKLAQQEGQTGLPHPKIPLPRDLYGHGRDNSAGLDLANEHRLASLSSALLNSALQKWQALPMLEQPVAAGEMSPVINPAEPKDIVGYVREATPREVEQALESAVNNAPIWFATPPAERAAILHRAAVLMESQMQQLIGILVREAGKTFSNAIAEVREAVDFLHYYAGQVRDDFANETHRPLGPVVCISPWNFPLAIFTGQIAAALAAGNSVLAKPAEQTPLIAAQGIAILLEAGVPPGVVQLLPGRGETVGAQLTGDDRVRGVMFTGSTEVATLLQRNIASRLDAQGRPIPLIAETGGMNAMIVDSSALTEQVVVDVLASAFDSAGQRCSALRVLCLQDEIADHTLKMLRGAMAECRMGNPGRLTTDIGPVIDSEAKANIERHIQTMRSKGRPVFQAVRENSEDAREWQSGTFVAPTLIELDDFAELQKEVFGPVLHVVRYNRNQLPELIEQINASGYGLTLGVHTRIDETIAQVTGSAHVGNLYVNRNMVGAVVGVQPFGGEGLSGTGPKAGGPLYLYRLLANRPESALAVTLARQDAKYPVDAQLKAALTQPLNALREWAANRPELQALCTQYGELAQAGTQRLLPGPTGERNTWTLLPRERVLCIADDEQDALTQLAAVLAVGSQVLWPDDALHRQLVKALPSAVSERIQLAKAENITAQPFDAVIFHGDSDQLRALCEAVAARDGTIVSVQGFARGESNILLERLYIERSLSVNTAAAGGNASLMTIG
# Chain of UniProt P25666 (P25666 whole entry): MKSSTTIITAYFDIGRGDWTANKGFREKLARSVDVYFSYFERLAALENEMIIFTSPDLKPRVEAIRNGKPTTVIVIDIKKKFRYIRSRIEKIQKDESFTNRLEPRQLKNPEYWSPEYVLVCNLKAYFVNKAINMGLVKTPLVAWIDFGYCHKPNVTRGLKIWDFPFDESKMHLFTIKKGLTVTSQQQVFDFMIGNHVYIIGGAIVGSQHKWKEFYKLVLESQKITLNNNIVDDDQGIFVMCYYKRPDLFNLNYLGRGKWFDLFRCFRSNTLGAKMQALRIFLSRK
row,Target,log2 fold change
1,"UniProt P32134 (peptide sequence: ACISGQGDMPFK, peptide start residue: 221)",-1.02
2,"UniProt P11664 (peptide sequence: GAPETFDVAK, peptide start residue: 101)",-1.46
3,"UniProt P0ADP0 (peptide sequence: EALTFVQNYHPALR, peptide start residue: 34)",0.493
4,"UniProt P27278 (peptide sequence: TFMSISGAQIR, peptide start residue: 202)",-2.94
5,"UniProt P03024 (peptide sequence: HSVSTPSLEASHHATSD, peptide start residue: 327)",0.482
6,"UniProt P25666 (peptide sequence: MHLFTIKK, peptide start residue: 171)",-0.804
7,"UniProt P09546 (peptide sequence: IYAPVGTHETLLAYLVRR, peptide start residue: 539)",0.991
8,"UniProt P76938 (peptide sequence: RVHAQVMDYLTNGIPERPAR, peptide start residue: 137)",0.412
